Screening data from PubChem.
SUMO Mot1 rescue = blocks SUMOylation pathway, rescuing yeast Mot1-301 growth; S. cerevisiae Mot1-301 growth rescue, ATP luminescence, 38.5C; percent above DMSO median, 100 means doubled; growth rescue, % at 18.8 µM; 320,000 tested, 1% active;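 active = every valid replicate shows activation above 250% relative to neutral control wells; inactive = the rest, any valid replicate at or below 250%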;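 note: OY570 slx delta 5 strain wells were the positive control but not used for scaling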
Efflux pump mplx = blocks antifungal efflux pumps in multiplex yeast assay | S. cerevisiae Candida pump triplex, Nile Red efflux | inhibition, % at 10 µM | 330,000 tested, 0.44% active | AID 485275;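 active = plate passing quality check with inhibition over a set limit, or well fluorescence over plate mean plus 4 SD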;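 note: Nile Red retained in pooled yeast measured as flow cytometry median fluorescence; 0% = buffer negative control and 100% = Enniatin B positive control; higher means more Nile Red kept so more efflux inhibition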
ATG4B inhibitor = ATG4B (human) cysteine protease inhibition; Q9Y4P1; 340,000 tested, 0.51% active; inhibition, % at 8.33 µM; ATG4B cleavage of LC3-PLA2, NBD-HPC fluorescence, 1 h; in the data active = inhibition above about 40%
Target sequence (Q9Y4P1 whole entry, looked up): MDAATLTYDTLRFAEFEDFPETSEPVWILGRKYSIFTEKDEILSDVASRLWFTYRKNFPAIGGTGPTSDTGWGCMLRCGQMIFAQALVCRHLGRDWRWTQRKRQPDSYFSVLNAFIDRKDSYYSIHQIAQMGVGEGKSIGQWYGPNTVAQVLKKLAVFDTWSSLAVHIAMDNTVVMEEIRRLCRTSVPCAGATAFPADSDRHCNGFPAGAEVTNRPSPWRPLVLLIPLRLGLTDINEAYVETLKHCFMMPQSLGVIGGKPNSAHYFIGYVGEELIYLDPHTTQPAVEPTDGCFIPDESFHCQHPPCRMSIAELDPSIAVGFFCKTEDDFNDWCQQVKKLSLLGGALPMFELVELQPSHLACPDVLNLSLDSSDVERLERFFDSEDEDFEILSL
AI-2 QS modul = modulators of Vibrio harveyi AI-2 quorum sensing system. AID 2094. Vibrio harveyi JMH597 AI-2 luminescence/OD600 ratio, 9 h; active compounds read low; strain lacks LuxN and CqsS sensors; 0 = neutral-control median. activity change, % at 7.5 µM. 300,000 tested, 0.4% active; in the data active = activity change below about -75%, passing the limit was not always enough;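 note: luminescence divided by OD600 gain over 9 h not by final OD600 alone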
V-ATPase pH = alters yeast V-ATPase proton transport; S. cerevisiae, pHLuorin cytosolic pH fluorescence; response, % at 10 µM; 350,000 tested, 0.37% active; AID 504577; in the data active = response mostly above about 7.3%, no sharp cut-off; inactive = mostly below about 5.4%; note: actives read high
Cmpd fluor yeast = flagged as fluorescent in efflux inhibitor counter-screen. shares compounds with Efflux pump mplx. S. cerevisiae AD/pABC3, compound fluorescence, flow cytometry. fluorescence ratio to DMSO, % at 10 µM. 1,700 tested, 4% active. AID 588517;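 active = fluorescence ratio to DMSO above its plate's cutoff, the plate mean ratio plus 5 SD, cut at about 210% in these data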;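 note: unstained yeast with no Nile Red so the signal is compound autofluorescence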
Mdr1 pump inh = Candida Mdr1 efflux pump inhibition; shares compounds with Efflux pump mplx; AID 588518; inhibition, % at 10 µM; S. cerevisiae AD/CaMDR1, Nile Red efflux, flow cytometry; 1,700 tested, 1% active; in the data active = inhibition above about 26%;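 note: 0% = DMSO vehicle and 100% = reference inhibitor; higher means more Nile Red retained so more efflux inhibition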
CaCdr2 efflux inh = blocks the Candida albicans Cdr2 efflux pump in yeast; shares compounds with Efflux pump mplx; S. cerevisiae AD/CaCDR2, Nile Red retention, flow cytometry; Nile Red retention ratio vs DMSO, % at 10 µM; 1,700 tested, 4% active; in the data active = Nile Red retention ratio vs DMSO above about 190%;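 note: higher ratio means more blocking of Cdr2 efflux of the dye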
Cdr1 pump inh = blocks the Candida albicans Cdr1 efflux pump in yeast. shares compounds with Efflux pump mplx. 1,700 tested, 1% active. S. cerevisiae AD/CaCDR1, Nile Red efflux, flow cytometry. inhibition, % at 10 µM;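 active = inhibition above the screen-wide mean plus twice its standard deviation, cut at about 32% in these data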
Numbers without * were called inactive. Shown are actives, neighbours in structure and some others; about 2.5% of the full set was active somewhere.

O=[N+]([O-])c1ccc(/C=N/Nc2nc(N3CCCC3)nc(N3CCCC3)n2)o1 was read as SUMO Mot1 rescue -3, Efflux pump mplx 0, ATG4B inhibitor 3, AI-2 QS modul 35 and V-ATPase pH 1.
`COc1ccccc1N=Nc1c(O)[nH]c2ccc(Br)cc12` gave SUMO Mot1 rescue 0, Efflux pump mplx 0.4*, ATG4B inhibitor 1, AI-2 QS modul 24, V-ATPase pH 1, Cmpd fluor yeast 107, Mdr1 pump inh 0, CaCdr2 efflux inh 116 and Cdr1 pump inh 0.
`O=C(COC(=O)c1cccc(OC(F)F)c1)Nc1cc(S(=O)(=O)N2CCCC2)ccc1Cl` gave V-ATPase pH 2.
Screening O=C(NCCc1ccccc1Cl)C1CCC(=O)N(C2CCCCCC2)C1 (configuration not stated) returned SUMO Mot1 rescue -11, Efflux pump mplx 0, ATG4B inhibitor 1, AI-2 QS modul 29 and V-ATPase pH 5.
Screening Cc1ccc2c(c1)[C@H]1[C@H](CO2)[C@H](c2ccccc2)[C@]2(C)C(=O)Nc3cc(F)c(F)cc3C(=O)N12 returned SUMO Mot1 rescue 197, Efflux pump mplx 0, ATG4B inhibitor -13, V-ATPase pH -1, Cmpd fluor yeast 101, Mdr1 pump inh 0, CaCdr2 efflux inh 98 and Cdr1 pump inh 0.
`OCC[n+]1ccc(/C=C/c2c[nH]c3ccccc23)cc1` gave SUMO Mot1 rescue -2, Efflux pump mplx 2.5*, ATG4B inhibitor -16, AI-2 QS modul 13, V-ATPase pH 0, Cmpd fluor yeast 429*, Mdr1 pump inh 5, CaCdr2 efflux inh 119 and Cdr1 pump inh 4.
CN(C)N1C(N)=C(C#N)C(c2ccc3c(c2)OCO3)C2=C1CCCC2=O (configuration not stated) was read as SUMO Mot1 rescue -3, Efflux pump mplx 2.3*, ATG4B inhibitor 9, AI-2 QS modul 2, V-ATPase pH -1, Cmpd fluor yeast 100, Mdr1 pump inh 0, CaCdr2 efflux inh 92 and Cdr1 pump inh 0.
`CC1CC(C)(C)CC2(C1)NC(=O)N(CC(=O)Nc1ccc(N3CCCCC3)cc1)C2=O` (configuration not stated) gave SUMO Mot1 rescue 3, Efflux pump mplx 0, ATG4B inhibitor 2, AI-2 QS modul 40 and V-ATPase pH -1.
COC(=O)C1=C(C)Nc2c(c(=O)n(C)c(=O)n2C)C1c1ccc(Cl)cc1 (configuration not stated) was read as SUMO Mot1 rescue 25, Efflux pump mplx 22*, ATG4B inhibitor -10, AI-2 QS modul -8, V-ATPase pH -1, Cmpd fluor yeast 101, Mdr1 pump inh 0, CaCdr2 efflux inh 96 and Cdr1 pump inh 0.
For CC(C)C(C(=O)O)N1C(=O)/C(=C/C=C/c2ccco2)SC1=S (configuration not stated) the results were SUMO Mot1 rescue 23, Efflux pump mplx 1.2*, ATG4B inhibitor 65*, AI-2 QS modul -3, V-ATPase pH 6, Cmpd fluor yeast 135, Mdr1 pump inh 0, CaCdr2 efflux inh 161 and Cdr1 pump inh 0.
`CC1C(=O)N(Cc2cn(Cc3ccco3)nn2)CCS(=O)(=O)N1Cc1ccc(-c2cccc(N(C)C)c2)cc1` (configuration not stated) gave V-ATPase pH 0.
Screening CCOC(=O)c1c(C)c(C)n(Cc2cccc(OC)c2OC)c1C returned SUMO Mot1 rescue 4, Efflux pump mplx 14*, ATG4B inhibitor -5, AI-2 QS modul 4, V-ATPase pH -4, Cmpd fluor yeast 97, Mdr1 pump inh 0, CaCdr2 efflux inh 87 and Cdr1 pump inh 0.
`COc1ccc(/C=C2\SC(=S)N(CCCC(=O)Nc3cccc(C(=O)O)c3)C2=O)cc1OC` gave SUMO Mot1 rescue 139, Efflux pump mplx 7.2*, ATG4B inhibitor 10, AI-2 QS modul 76, V-ATPase pH 6, Cmpd fluor yeast 97, Mdr1 pump inh 0, CaCdr2 efflux inh 102 and Cdr1 pump inh 0.
For Cc1nn(CCC(=O)NCc2ccc(OC(C)C)cc2)c(=O)c2nn(-c3ccccc3)c(C)c12 the results were SUMO Mot1 rescue 10, Efflux pump mplx 0, ATG4B inhibitor -1, AI-2 QS modul 23, V-ATPase pH -1, Cmpd fluor yeast 113, Mdr1 pump inh 0, CaCdr2 efflux inh 110 and Cdr1 pump inh 0.
Screening CCCC(=O)Nc1nnc(/C=C/c2ccc(OC)cc2)s1 returned SUMO Mot1 rescue 3, Efflux pump mplx 0, ATG4B inhibitor 12, AI-2 QS modul 21 and V-ATPase pH 0.
Screening CC1CN(c2cc(=O)n(-c3ccc(Cl)cc3)c(=O)[nH]2)CC(C)O1 (configuration not stated) returned ATG4B inhibitor 3 and V-ATPase pH 1.
Screening CSC(=NS(=O)(=O)c1ccc(N)cc1)NS(=O)(=O)c1cccs1 returned ATG4B inhibitor 1 and V-ATPase pH -15.
`O=C(NCc1ccc2c(c1)OCO2)c1cc2n(n1)C(C(F)(F)F)CC(c1ccc3c(c1)OCO3)N2` (configuration not stated) gave SUMO Mot1 rescue -5, Efflux pump mplx 0, ATG4B inhibitor -4 and V-ATPase pH 3.
For Cc1ccccc1/C=C/c1cc[n+](C)cc1 the results were SUMO Mot1 rescue -10, Efflux pump mplx 0, ATG4B inhibitor 1, AI-2 QS modul 24 and V-ATPase pH -1.
`O=C(CSc1nc2ccccc2s1)Nc1ncccn1` gave SUMO Mot1 rescue 0, Efflux pump mplx 0, ATG4B inhibitor -13, AI-2 QS modul 24 and V-ATPase pH 1.
`Cc1cn([C@H]2C[C@H](O)[C@@H](CNC(=O)c3ccccn3)O2)c(=O)[nH]c1=O` gave V-ATPase pH 0.
`Cc1cc(C)c2c(c1)CC(C)(C)CC2=O` gave ATG4B inhibitor 11 and V-ATPase pH -2.
Screening CC(C)(C)C(=O)CSc1ncccn1 returned SUMO Mot1 rescue -7, Efflux pump mplx 0.6*, ATG4B inhibitor -1, AI-2 QS modul 19, V-ATPase pH 0, Cmpd fluor yeast 95, Mdr1 pump inh 0, CaCdr2 efflux inh 93 and Cdr1 pump inh 0.
CC(C)[C@H](NS(=O)(=O)c1ccc2c(c1)OCCO2)C(=O)OCC(=O)Nc1cccc(Cl)c1Cl was read as SUMO Mot1 rescue -17, Efflux pump mplx 16*, ATG4B inhibitor -15, AI-2 QS modul 22, V-ATPase pH -6, Cmpd fluor yeast 115, Mdr1 pump inh 0, CaCdr2 efflux inh 97 and Cdr1 pump inh 0.
